The nature of experiment [1]: Nuclear factor erythroid 2-related factor 2/antioxidant responsive element (Nrf2/ARE) small molecule agonists: qHTS cell viability counter screen in human keratinocytes (AID 1919968; active = well fitted curve in the direction sought with a large enough effect in the repeat runs; an effect the other way counts as inactive or inconclusive; note: nearly all actives have a fitted effect of over 55% in size). The method, boiled down:
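Seed 1,500 KeratinoSens cells per well, then incubate 5 h at 37 C/5% CO2. Add compounds in DMSO and incubate 23 h. Add CellTiter-Fluor, wait 1 h and read fluorescence.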

The nature of experiment [2]: Nuclear factor erythroid 2-related factor 2/antioxidant responsive element (Nrf2/ARE) small molecule agonists: luciferase reporter gene qHTS assay in human keratinocytes (AID 1919969). Note: nearly all actives have a fitted effect of over 35% in size.
Experiment [3] concerns the target Gonadotropin-releasing hormone receptor (Homo sapiens) (UniProt P30968). As to the kind of experiment: Human gonadotropin-releasing hormone receptor (GnRHR) small molecule agonists, calcium flux assay in GnRHR-HEK293 cells (AID 1920063). Note: nearly all actives have a fitted effect of over 35% in size. Note: potency is the fitted concentration of half-maximal effect. Put shortly: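 Cells: HEK293 stably expressing human GnRHR. Steps: overnight (18 h) culture, 1 h calcium dye loading at 37 C, compound addition, kinetic fluorescence read at 480/540 nm. Each compound tested at 15 concentrations in triplicate.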
A general note: A change in cytosolic calcium serves as a functional read-out for many receptors and channels.

Experiment [4] concerns the target KiSS-1 receptor (Homo sapiens) (UniProt Q969F8). As to the kind of experiment: Human kisspeptin (KISS1R) small molecule agonists, calcium flux assay in KISS1R-HEK293 cells (AID 1920064; active = well fitted curve in the direction sought with a large enough effect in the repeat runs; an effect the other way counts as inactive or inconclusive). Put shortly:
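Cells plated and incubated 18 h; dye added, 1 h at 37 C; compounds in DMSO pinned in; signal read at 480/540 nm every second for 3 min. Each compound tested at 15 concentrations in triplicate.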

Experiment [5] in a line: G protein-coupled receptor (GPCR) small molecule agonists, calcium flux assay: HEK293 wild type cell line counter screen (AID 1920065). Put shortly: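 Counter-screen of the Tox21 10K library for non-specific calcium release: dye-loaded cells received compounds in DMSO and were monitored by kinetic fluorescence (480/540 nm, 3 min). Fifteen concentrations, run in triplicate.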

A short description of experiment [6]: p53 small molecule agonists, cell-based qHTS assay with human liver microsomes (AID 1963577).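 Note: p53 response element beta-lactamase reporter cells with liver microsomes plus NADPH.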 Put shortly:
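16 h, 37 C exposure of p53RE-bla cells to compounds with human liver microsomes and NADPH (0.5 mg/mL final each); detection via LiveBLAzer mixture, 2 h dark at room temperature.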
In general terms: Quantitative high-throughput screening tests each substance at several concentrations.

A short description of experiment [7]: p53 small molecule agonists, cell-based qHTS assay with rat liver microsomes (AID 1963578). Put shortly: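 With rat liver microsomes and NADPH present (0.5 mg/mL final each), p53RE-bla cells are treated with compound for 16 h at 37 C. LiveBLAzer detection mixture is then applied for 2 h at room temperature in the dark.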
A short description of experiment [8]: p53 small molecule agonists, cell-based qHTS assay with human liver microsomes: qHTS cell viability counter screen (AID 1963579). Note: nearly all actives have a fitted effect of over 45% in size. Put shortly:
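In this multiplexed counter screen, the reporter plates were subsequently treated with CellTiter-Glo so that cell viability, reflected by luminescence, could be recorded for p53RE-bla cells dosed 16 h with compounds under microsomal activation (HLM and NADPH).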

A short description of experiment [9]: p53 small molecule agonists, cell-based qHTS assay (AID 1963582; active = well fitted activation curve with a large enough effect in the signal ratio in the repeat runs, not every such curve was filed as active; the % refers to the signal ratio). The method, boiled down:
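Quantitative HTS in p53RE-bla cells: after a 5 h settling period, compounds delivered in DMSO were left on cells for 16 h at 37 C, and reporter induction was measured as fluorescence following 2 h substrate loading.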

Experiment [10] addresses 5-hydroxytryptamine receptor 2A (Homo sapiens) (UniProt P28223). Put plainly: 5-hydroxytryptamine receptor 2A (HTR2A) small molecule antagonists, cell-based qHTS assay (AID 1963586). Note: nearly all actives have a fitted effect of over 45% in size. The method, boiled down: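 Antagonist-mode intracellular calcium assay: DOI (4 nM) added after 5 min compound pre-incubation at room temperature to dye-loaded HTR2A-CHO cells. Fluorescence followed for 3 min, sampled every second.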

For experiment [11] the target is unchanged. As to the kind of experiment: 5-hydroxytryptamine receptor 2A (HTR2A) small molecule agonists, cell-based qHTS assay (AID 1963587). Note: nearly all actives have a fitted effect of over 30% in size. The method, boiled down: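 HTR2A-CHO cells, plated 18 h at 37 C/5% CO2, dye-loaded 1 h at 37 C; compounds in DMSO added by pin tool (agonist mode). Intracellular calcium flux read as kinetic fluorescence on FDSS over 2 min at 1 s intervals.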

Experiment [12] concerns the target Muscarinic acetylcholine receptor M1 (Homo sapiens) (UniProt P11229). Put plainly: Cholinergic receptor muscarinic 1 (CHRM1) small molecule agonists, cell-based qHTS assay (AID 1963589). Note: nearly all actives have a fitted effect of over 35% in size. Note: potency is the fitted concentration of half-maximal effect. The method, boiled down: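 Agonist-mode qHTS in CHO cells stably carrying human muscarinic M1. Intracellular calcium is tracked by fluorescence every second after compound transfer; each compound runs at 15 concentrations in three independent runs.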

A short description of experiment [13]: cAMP Responsive Elements (CRE) small molecule agonists, cell-based qHTS assay (AID 1963590). The method, boiled down: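 Agonist mode qHTS in CRE-bla HEK 293T cells: compounds dosed from DMSO for 3 h at 37 C/5% CO2, followed by LiveBLAzer B/G FRET substrate for 2 h at room temperature.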
Experiment [14] can be described thus: cAMP Responsive Elements (CRE) small molecule antagonists, cell-based qHTS assay (AID 1963591; active = well fitted inhibition curve with a large enough effect in the signal ratio in the repeat runs, not every such curve was filed as active; the % refers to the signal ratio). Put shortly:
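Antagonist mode: test compounds are co-incubated with the adenylyl cyclase activator NKH477 (0.25 uM final) on CRE-bla HEK293T cells for 3 h at 37 °C, followed by LiveBLAzer substrate loading.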

The target in experiment [15] is Beta-2 adrenergic receptor (Homo sapiens) (UniProt P07550). Put plainly: Adrenergic beta2 receptor (ADRB2) small molecule antagonists, cell-based qHTS assay (AID 1963592). Note: series mostly up to about 92 µM; nearly all actives have a fitted effect of over 50% in size. Put shortly: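 Cells (CHO, stable ADRB2 overexpression) incubated 18-20hr at 37C; compounds added from DMSO; agonist mix (1nM isoproterenol, 100uM IBMX, 25uM Ro-20-1724) added; 0.5hr RT; d2-cAMP and anti-cAMP-cryptate added; 1hr RT; 665/615 nm read.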

Experiment [16] has as its target D(2) dopamine receptor (Homo sapiens) (UniProt P14416). As to the kind of experiment: Dopamine D2 receptor (DRD2) small molecule agonists, cell-based qHTS assay (AID 1963594). Note: nearly all actives have a fitted effect of over 35% in size. Put shortly: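 HEK293 cells stably expressing DRD2 were cultured 24 h at 37 C, then given Ro20-1724 (0.1 mM final) and compounds for 10 min at room temperature. NKH477 (200nM) was then added for 30 min. cAMP was read by HTRF.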

Experiment [17] shares this target. Put plainly: Dopamine D2 receptor (DRD2) small molecule antagonists, cell-based qHTS assay (AID 1963595; active = well fitted inhibition curve with a large enough effect in the signal ratio in the repeat runs, with a control signal flat; the % refers to the signal ratio). The method, boiled down:
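Antagonist mode in DRD2-HEK293 cells: after compound addition with 0.1 mM Ro20-1724, cells received quinpirole (12 nM) and NKH477 (200 nM) for 30 min at room temperature; HTRF cAMP read after 1 h detection.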

Experiment [18] can be described thus: p53 small molecule agonists, cell-based qHTS assay with rat liver microsomes: qHTS cell viability counter screen (AID 1963580). Note: nearly all actives have a fitted effect of over 45% in size. Put shortly:
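In HCT-116 cells carrying a p53 response element-bla reporter, compounds were metabolically activated in situ by rat liver microsomes with NADPH over 16 h. Cell ATP content then served as the cytotoxicity measure.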

Experiment [19] has as its target Muscarinic acetylcholine receptor M1 (Homo sapiens) (UniProt P11229). Put plainly: Cholinergic receptor muscarinic 1 (CHRM1) small molecule antagonists, cell-based qHTS assay (AID 1963588). Note: nearly all actives have a fitted effect of over 40% in size. The method, boiled down:
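CHRM1-CHO calcium-flux assay, antagonist mode. Cells were seeded 18 h, dye-loaded 1 h at 37 C and given compound for 5 min at RT, then acetylcholine was added at 50nM. FDSS fluorescence was read 3 min; 15 concentrations, three runs.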

Experiment [20] concerns the target Beta-2 adrenergic receptor (Homo sapiens) (UniProt P07550). Put plainly: Adrenergic beta2 receptor (ADRB2) small molecule agonists, cell-based qHTS assay (AID 1963593).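 Note: CHO cells stably overexpressing human ADRB2.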 The method, boiled down: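 CHO cells stably over-expressing ADRB2 were plated overnight at 37C, then dosed with compounds plus a stimulation mix containing 100uM IBMX and 25uM Ro-20-1724 for 0.5hr at room temperature. cAMP was measured by HTRF competition, 1hr.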

Each structure is given as a SMILES string. Values without a mark were called inactive. Records with an inconclusive call do not appear. Active and inactive are the calls of the source. Unless noted, calls come from the whole dose curve.
% is set by controls: 0 for no effect and ±100 for the full control effect.

Chain of Gonadotropin-releasing hormone receptor (Homo sapiens) (P30968 whole entry, looked up): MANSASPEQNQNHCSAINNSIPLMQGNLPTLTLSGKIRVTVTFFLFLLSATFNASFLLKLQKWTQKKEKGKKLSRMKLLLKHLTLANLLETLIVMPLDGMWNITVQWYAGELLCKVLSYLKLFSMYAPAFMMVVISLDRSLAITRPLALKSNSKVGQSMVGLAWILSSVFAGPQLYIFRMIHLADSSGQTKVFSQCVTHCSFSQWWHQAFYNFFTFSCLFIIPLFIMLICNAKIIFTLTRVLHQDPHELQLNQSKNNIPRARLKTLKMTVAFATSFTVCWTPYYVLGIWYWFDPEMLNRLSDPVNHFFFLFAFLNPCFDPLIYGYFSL
Chain of KiSS-1 receptor (Homo sapiens) (Q969F8 whole entry, looked up): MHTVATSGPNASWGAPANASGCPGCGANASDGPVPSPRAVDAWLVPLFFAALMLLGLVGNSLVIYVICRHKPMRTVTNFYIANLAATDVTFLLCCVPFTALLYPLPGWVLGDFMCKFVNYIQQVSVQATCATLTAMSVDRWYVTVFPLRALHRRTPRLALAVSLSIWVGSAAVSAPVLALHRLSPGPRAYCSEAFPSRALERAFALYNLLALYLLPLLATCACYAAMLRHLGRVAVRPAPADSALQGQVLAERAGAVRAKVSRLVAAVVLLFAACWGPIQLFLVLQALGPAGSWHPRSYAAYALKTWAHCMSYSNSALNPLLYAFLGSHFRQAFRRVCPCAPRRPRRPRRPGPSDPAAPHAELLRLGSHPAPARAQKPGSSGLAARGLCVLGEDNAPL
Chain of Muscarinic acetylcholine receptor M1 (Homo sapiens) (P11229 whole entry, looked up): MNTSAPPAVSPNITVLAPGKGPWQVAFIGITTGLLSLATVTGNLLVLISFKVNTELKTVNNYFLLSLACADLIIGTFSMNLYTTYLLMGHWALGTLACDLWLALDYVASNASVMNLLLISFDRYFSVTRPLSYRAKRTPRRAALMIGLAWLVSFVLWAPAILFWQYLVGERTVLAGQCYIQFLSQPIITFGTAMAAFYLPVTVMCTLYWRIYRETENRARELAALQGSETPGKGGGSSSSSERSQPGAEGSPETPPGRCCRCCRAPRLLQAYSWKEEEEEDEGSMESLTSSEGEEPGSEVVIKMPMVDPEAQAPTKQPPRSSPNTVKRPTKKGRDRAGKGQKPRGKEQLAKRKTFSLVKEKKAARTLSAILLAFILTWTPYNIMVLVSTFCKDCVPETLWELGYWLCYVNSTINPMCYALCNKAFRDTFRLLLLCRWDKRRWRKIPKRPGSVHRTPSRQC
Chain of D(2) dopamine receptor (Homo sapiens) (P14416 whole entry, looked up): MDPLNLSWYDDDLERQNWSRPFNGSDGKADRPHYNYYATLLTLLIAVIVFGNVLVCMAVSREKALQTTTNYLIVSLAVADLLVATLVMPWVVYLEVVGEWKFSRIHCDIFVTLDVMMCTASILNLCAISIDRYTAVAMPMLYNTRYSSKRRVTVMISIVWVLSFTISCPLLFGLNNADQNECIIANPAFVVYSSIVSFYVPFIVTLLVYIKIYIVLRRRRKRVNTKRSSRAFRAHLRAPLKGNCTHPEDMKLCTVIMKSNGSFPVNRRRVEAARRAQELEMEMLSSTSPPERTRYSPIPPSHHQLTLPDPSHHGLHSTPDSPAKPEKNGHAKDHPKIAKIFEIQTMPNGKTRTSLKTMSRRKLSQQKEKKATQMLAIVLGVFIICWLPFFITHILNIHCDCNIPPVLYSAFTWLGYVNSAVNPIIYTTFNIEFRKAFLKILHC
Chain of Beta-2 adrenergic receptor (Homo sapiens) (P07550 whole entry, looked up): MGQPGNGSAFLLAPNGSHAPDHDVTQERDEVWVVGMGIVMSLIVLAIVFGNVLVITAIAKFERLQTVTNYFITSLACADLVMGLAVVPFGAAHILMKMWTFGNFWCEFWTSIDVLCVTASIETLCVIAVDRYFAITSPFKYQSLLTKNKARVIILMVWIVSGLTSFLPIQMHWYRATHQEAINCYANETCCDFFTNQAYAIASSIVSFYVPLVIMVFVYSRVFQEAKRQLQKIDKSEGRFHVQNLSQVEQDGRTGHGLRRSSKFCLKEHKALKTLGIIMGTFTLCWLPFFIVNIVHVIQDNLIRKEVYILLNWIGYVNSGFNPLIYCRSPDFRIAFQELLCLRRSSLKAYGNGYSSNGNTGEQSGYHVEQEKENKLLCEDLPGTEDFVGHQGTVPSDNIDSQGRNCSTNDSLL
Chain of 5-hydroxytryptamine receptor 2A (Homo sapiens) (P28223 whole entry, looked up): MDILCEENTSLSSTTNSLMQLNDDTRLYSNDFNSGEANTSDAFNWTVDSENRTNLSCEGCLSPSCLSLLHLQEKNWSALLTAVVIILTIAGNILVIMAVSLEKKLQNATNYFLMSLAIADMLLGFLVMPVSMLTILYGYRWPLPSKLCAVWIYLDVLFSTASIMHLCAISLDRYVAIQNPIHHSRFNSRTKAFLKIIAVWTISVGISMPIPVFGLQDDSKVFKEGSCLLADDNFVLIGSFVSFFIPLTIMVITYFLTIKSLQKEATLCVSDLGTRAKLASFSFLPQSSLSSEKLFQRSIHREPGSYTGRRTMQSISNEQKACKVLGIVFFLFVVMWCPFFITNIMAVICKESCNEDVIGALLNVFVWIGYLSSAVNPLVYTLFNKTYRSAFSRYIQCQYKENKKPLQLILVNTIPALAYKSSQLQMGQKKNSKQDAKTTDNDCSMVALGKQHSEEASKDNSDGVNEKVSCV

For the molecule `CCCCCCCCOC(C)=O`, the Potency entry in experiment [1], in [2], in experiment [3], in experiment [6], in experiment [7] and in experiment [8] was “inactive” throughout. Besides, the Potency entry in [9], in experiment [10], in experiment [11], in experiment [12], in [13] and in experiment [14] was “inactive” throughout. The Potency result in [15], in [16] and in experiment [17] was “inactive” in each case. The result in experiment [4] and in [5] was inactive.

For `COc1ccc2c(c1OC)C(=O)O[C@@H]2[C@H]1c2c(cc3c(c2OC)OCO3)CCN1C`, the Potency entry in [1], in experiment [2], in experiment [3], in experiment [6], in experiment [7] and in experiment [8] was “inactive” each time. For the same molecule, the Potency entry in [18], in [13], in experiment [14], in experiment [15] and in [16] was “inactive” in each case. Moreover, the result in experiment [4] and in experiment [5] was inactive.

Turning to `CCOC(=O)/C=C/C(=O)OCC`, the Potency entry in experiment [1], in [2], in experiment [3], in experiment [6], in experiment [7] and in [8] was “inactive” in each case. For the same molecule, the Potency result in experiment [9], in experiment [10], in experiment [11], in [19], in [12] and in [13] was “inactive” throughout. Also, the Potency result in experiment [14], in [15], in experiment [16] and in experiment [17] was “inactive” throughout. The result in experiment [4] and in experiment [5] was inactive.

Consider `CCOc1nc(F)cc2nc(S(=O)(=O)Nc3c(Cl)cccc3C(=O)OC)nn12`, for which the Potency entry in experiment [1], in experiment [2], in [3], in experiment [6], in experiment [7] and in [8] was “inactive” throughout. In addition, the Potency entry in experiment [9], in experiment [10], in experiment [11], in experiment [19], in [12] and in [14] was “inactive” throughout. Further, the Potency entry in [15], in experiment [16] and in [17] was “inactive” in each case. The result in [4] and in [5] was inactive.

Turning to `CN1[C@@H]2CC[C@H]1CC(OC(=O)c1c[nH]c3ccccc13)C2` (some centres not stated), the Potency entry in [1], in [2], in experiment [3], in experiment [6], in experiment [7] and in experiment [8] was “inactive” throughout. Besides, the Potency entry in experiment [18], in [13], in experiment [14], in experiment [16] and in experiment [17] was “inactive” each time. For the same molecule, the outcome in [4] and in experiment [5] was inactive.

Turning to `CCCCCCC(O)CCOC(C)=O` (configuration not stated), the Potency entry in experiment [1], in experiment [2], in experiment [3], in experiment [6], in experiment [7] and in experiment [8] was “inactive” in each case. Also, the Potency entry in experiment [9], in experiment [10], in experiment [11], in experiment [19], in [12] and in experiment [13] was “inactive” throughout. Moreover, the Potency result in [14], in experiment [15], in [16] and in experiment [17] was “inactive” each time. For the same molecule, the result in experiment [4] and in experiment [5] was inactive.

In the case of `C=CC(=O)OCC[N+](C)(C)C`, the Potency result in [1], in [2], in experiment [6], in experiment [7], in [8] and in experiment [9] was “inactive” each time. In addition, the Potency entry in [10], in experiment [11], in [13], in [14], in experiment [15] and in experiment [20] was “inactive” in each case. Also, the Potency result in experiment [16] and in experiment [17] was “inactive” in each case. Further, the Potency was 0.438 µM (active) in experiment [3] and 0.0438 µM (active) in experiment [12]. For the same molecule, the result in experiment [4] and in experiment [5] was inactive.

Turning to `CCCCNc1ccc(NCCCC)c2c1C(=O)c1ccccc1C2=O`, the results for the activity change, negative = cytotoxicity in experiment [1] and in experiment [8] were -4.75% [at 19 µM] and -5.72% [at 13.5 µM], respectively. Besides, the activity, positive = activation in [2] was 14.7% [at 19 µM]. In addition, the activity change in [3] is -0.141% [at 11.8 µM, stronger effect = higher value]. For the same molecule, the activation was -3.45% [at 15.8 µM] in [4]; 0.174% [at 11.8 µM] in [5]; 5.72% [at 13.5 µM] in experiment [6]; 1.5% [at 13.6 µM] in experiment [7]; 7.46% [at 13.5 µM] in experiment [9]; -0.354% [at 15.9 µM] in [11]. The results for the activation in [12], in experiment [13] and in experiment [16] were -0.373% [at 15.8 µM], -1.16% [at 19 µM] and 6.31% [at 19 µM], respectively. Further, the activity, negative = inhibition in [10] is -10.8% [at 12.7 µM]; in [19], 4.22% [at 12.6 µM]. Also, the activity change, negative = inhibition is -1.01% [at 18.9 µM] in experiment [14], 1.56% [at 19 µM] in [15] and -5.82% [at 18.9 µM] in experiment [17].

The record behind these values is PubChem BioAssay (Tox21).
